Compounds without any hit were thinned out: in the full panel of roughly 79,000, 15% have a hit. Values without a mark were called inactive. Active and inactive are the calls of the source. No stated cut-off is given here; in the data, active means growth inhibition above about 70%; inactive means the rest.
Experiments:
[1] = NCI Yeast Anticancer Drug Screen. Data for the rad50 strain (AID 155);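 further: 0% = growth of vehicle-only cultures of the same strain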; settings: S. cerevisiae rad50 strain growth inhibition, active compounds read high
Procedure, shortened: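 Yeast carrying a defined DNA repair defect were exposed to test compounds, and growth was compared with vehicle-treated controls to give percent inhibition.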

[2] = NCI Yeast Anticancer Drug Screen. Data for the sgs1 mgt1 strain (AID 161);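 further: 0% = growth of cultures given vehicle only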; settings: S. cerevisiae sgs1 mgt1 strain, active compounds read high
Procedure, shortened: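 Percent growth inhibition was derived by comparing compound-exposed mutant yeast with vehicle-exposed cultures. The strain carries alterations in DNA damage repair.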

[3] = NCI Yeast Anticancer Drug Screen. Data for the cln2 rad14 strain (AID 165);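 further: 0% = growth equal to vehicle treated cultures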; settings: S. cerevisiae cln2 rad14 strain, active compounds read high
Procedure, shortened: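 Yeast strain cln2 rad14, bearing defects in cell cycle control and DNA repair, serves as the test system; values reflect growth inhibition compared with vehicle.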

[4] = NCI Yeast Anticancer Drug Screen. Data for the bub3 strain (AID 167); settings: S. cerevisiae bub3 mutant strain, active compounds read high
Procedure, shortened: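 Compounds were applied to a genetically altered yeast strain carrying a cell-cycle control defect. Growth inhibition was scored against vehicle-treated controls.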

[5] = NCI Yeast Anticancer Drug Screen. Data for the mlh1 rad18 strain (AID 175); settings: S. cerevisiae mlh1 rad18 strain growth inhibition, active compounds read high
Procedure, shortened: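 Steps: expose repair-defective yeast to compound; measure growth; express inhibition against vehicle-treated controls.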

[6] = NCI Yeast Anticancer Drug Screen. Data for the mec2-1 strain (AID 157); settings: S. cerevisiae mec2-1 strain, active compounds read high
Procedure, shortened: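 Using mec2-1 yeast: add compound, measure growth, express inhibition versus vehicle-treated cultures.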

[7] = at 5.0 µM (retest, dose inferred, filed as 0.5)
[8] = at 50.0 µM (retest, dose inferred, filed as 5.0)

SMILES | growth inhibition [1, 7] | growth inhibition [1, 8] | growth inhibition ([1]; at 50.0 µM) | growth inhibition [2, 7] | growth inhibition [2, 8] | growth inhibition ([2]; at 50.0 µM) | growth inhibition [3, 7] | growth inhibition [3, 8] | growth inhibition ([3]; at 50.0 µM) | growth inhibition [4, 7] | growth inhibition [4, 8] | growth inhibition ([4]; at 50.0 µM) | growth inhibition [5, 7] | growth inhibition [5, 8] | growth inhibition ([5]; at 50.0 µM) | growth inhibition [6, 7] | growth inhibition [6, 8] | growth inhibition ([6]; at 50.0 µM)
CC(C)c1ccc(C(C)C)c(C(=O)CN2CCOCC2)c1 | 4% | 13% | 41.1% | 3% | 19% | 42.6% | -1% | 2% | -3.3% | 3% | 17% | 97.8% (active) | 5% | 20% | 35.4% |  |  | 
NNc1ccccc1 | 13% | 97% (active) | 98.6% (active) | 3% | 98% (active) | 98.8% (active) | 0% | 96% (active) | 96.8% (active) | 9% | 98% (active) | 96.2% (active) | 15% | 98% (active) | 98.6% (active) |  |  | 
COc1ccc(C[C@H]2NC[C@H](O)[C@H]2OC(C)=O)cc1 | 34% | 99% (active) | 92.5% (active) | 27% | 99% (active) | 92.3% (active) | 43% | 99% (active) | 89.9% (active) | 27% | 99% (active) | 92.2% (active) | 51% | 98% (active) | 91% (active) |  |  | 
O=[n+]1c2ccccc2n([O-])c2ccccc21 | 93% (active) | 98% (active) |  | 61% | 99% (active) |  | 18% | 98% (active) |  | 0% | 99% (active) |  | 79% (active) | 98% (active) |  | 22% | 99% (active) | 
COc1ccc(/C=C/[N+](=O)[O-])cc1 | 71% (active) | 99% (active) |  | 65% | 100% (active) |  | 11% | 99% (active) |  | 14% | 99% (active) |  | -11% | 99% (active) |  | 27% | 100% (active) | 
CN1C(=O)C2(C)SSC1(C)C(=O)N2C | 45% | 95% (active) | 97.2% (active) |  |  |  | 10% | 85% (active) | 87.7% (active) | 17% | 93% (active) | 95.5% (active) | 57% | 97% (active) | 98.6% (active) | 27% | 95% (active) | 93.8% (active)
O=C(CBr)OCC(O)CCl (stereo unspecified) | 92% (active) | 99% (active) |  | 96% (active) | 100% (active) |  | 49% | 99% (active) |  | 79% (active) | 100% (active) |  | 47% | 99% (active) |  | 70% (active) | 100% (active) | 
O=[N+]([O-])c1cc(Cl)c(Cl)cc1[N+](=O)[O-] | 83% (active) | 99% (active) |  | 41% | 100% (active) |  | -2% | 99% (active) |  | 14% | 99% (active) |  | -11% | 98% (active) |  | 16% | 99% (active) | 
CC(=O)[CH-]C(C)=O.CC(=O)[CH-]C(C)=O.N=CC=N.[Sn+2] | 95% (active) | 98% (active) | 88.2% (active) | 98% (active) | 99% (active) | 94.2% (active) | 87% (active) | 97% (active) | 93.5% (active) |  |  |  |  |  |  |  |  | 
COc1cc(/C=C/[N+](=O)[O-])cc(OC)c1OC | 34% | 99% (active) |  | 48% | 100% (active) |  | 13% | 99% (active) |  | 19% | 100% (active) |  | -8% | 99% (active) |  | 22% | 99% (active) | 
ClCCN(CCCl)c1ccc(C2N(Cc3ccc(Cl)cc3)CCN2Cc2ccc(Cl)cc2)cc1 | 25% | 86% (active) | 79.4% (active) | 53% | 94% (active) | 80.9% (active) | 13% | 85% (active) | 46.9% | 22% | 71% (active) | 48% | 76% (active) | 97% (active) | 79.5% (active) |  |  | 
CCC1CC[N-]CC1.CCC1CC[N-]CC1.N#C[S-].N#C[S-].[Cd] | 26% | 85% (active) |  | 11% | 71% (active) |  | 4% | 54% |  | 5% | 42% |  | -16% | 57% |  | 16% | 56% | 
NS(=O)(=O)CCl.[Hg] | 13% | 99% (active) |  | 15% | 100% (active) |  | 3% | 98% (active) |  | 2% | 99% (active) |  | -16% | 93% (active) |  | 17% | 100% (active) | 
O=[N+]([O-])c1cccc([N+](=O)[O-])c1Cl | 58% | 96% (active) |  | 13% | 88% (active) |  | 8% | 12% |  | -12% | 33% |  | 7% | 46% |  | 22% | 96% (active) | 
O=C([O][Hg][CH2]C1COC([CH2][Hg][O]C(=O)c2ccccc2)CO1)c1ccccc1 (stereo unspecified) | 98% (active) | 98% (active) |  | 99% (active) | 99% (active) | 89.5% (active) | 97% (active) | 98% (active) | 90.6% (active) | 100% (active) | 99% (active) | 89.7% (active) | 98% (active) | 98% (active) |  | 99% (active) | 99% (active) | 
CC[C@]12C=CCN3CC[C@@]4(c5ccc(OC)cc5N(C)[C@H]4[C@@](O)(C(=O)OC)[C@@H]1OC(C)=O)[C@@H]32 |  |  | 30.7% |  |  | 18.3% |  |  | 19.8% |  |  | 20.9% |  |  | 8.35% |  |  | -6.5%
CCC1(O)C(=O)OCc2c1cc1n(c2=O)Cc2cc3ccc(C=O)cc3nc2-1 (stereo unspecified) |  |  | 39.5% |  |  | -17.5% |  |  | 2.3% |  |  | -24.7% |  |  |  |  |  | 19%
CC(C)[C@]12O[C@H]1[C@@H]1O[C@]13[C@]1(O[C@H]1C[C@H]1C4=C(CC[C@@]13C)C(=O)OC4)[C@@H]2O |  |  | 4.6% |  |  | -20.1% |  |  | -5.1% |  |  | -17.2% |  |  |  |  |  | 2.9%
C/C(=N\N=C(\[Se])N(C)C)c1ccccn1 |  |  | 86.9% (active) |  |  | 89.7% (active) |  |  | 89.3% (active) |  |  | 87.1% (active) |  |  |  |  |  | 89.9% (active)
CCCCCCC1C(=O)NC(=O)NC1=O |  |  | -4.25% |  |  | -8% |  |  | -7.75% |  |  | 2.6% |  |  | -12.3% |  |  | -15.1%
O=C(O)c1ccc([As](=O)(O)O)cc1 |  |  | -16.6% |  |  | 17.3% |  |  | -35.2% |  |  | -18.8% |  |  | -4.8% |  |  | 4.3%
CN1CCN(C)C(N2CCOCC2)C(C)(C)C1 (stereo unspecified) |  |  | 15.4% |  |  | -8.15% |  |  | -9.45% |  |  | 0.85% |  |  | 2.85% |  |  | -4.2%
CCOC(=O)C(CC(C)C)NC(=O)C(N)Cc1ccc(N(CCCl)CCCl)cc1 (stereo unspecified) |  |  | -2.4% |  |  | -27.1% |  |  | -17.6% |  |  | -30.1% |  |  |  |  |  | -8.9%
[Cl][Pt+2][Cl].[NH-]c1ccc(Cl)cc1[NH-] |  |  | 9.7% |  |  | -3.05% |  |  | 8.15% |  |  | -11.1% |  |  | 7.5% |  |  | -11.9%
COc1cc(C(=O)O)cc(OC)c1OC |  |  | -19.9% |  |  | -23.1% |  |  | -26.8% |  |  | 2.05% |  |  |  |  |  | -19.6%
CCOC(=O)NP(=O)(Nc1ccccc1)Nc1ccccc1 |  |  | 21.2% |  |  | -3.5% |  |  | 5.7% |  |  | -5.1% |  |  | -5% |  |  | -8.05%

Reference: PubChem BioAssay (NCI)
